# ChEMBL document CHEMBL1961873, “Compounds: GSK PKIS; Assays: Nanosyn kinase panel” (2012)
# Several values for one entry are separate records, joined by “and”; a condition that tells them apart may be missing. Identical values can stand only once.
# Tests used:
# [1] = molecular target: Rho-associated protein kinase 1 (Homo sapiens) (UniProt Q13464); settings: at 1 µM;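 further: reported values are mean percent inhibition of ROCK1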
# [2] = molecular target: Rho-associated protein kinase 2 (Homo sapiens) (UniProt O75116); settings: at 0.1 µM
# [3] = molecular target: Rho-associated protein kinase 2 (Homo sapiens) (UniProt O75116); settings: at 1 µM
# [4] = molecular target: Ribosomal protein S6 kinase alpha-1 (Homo sapiens) (UniProt Q15418); settings: at 0.1 µM
# [5] = molecular target: Ribosomal protein S6 kinase alpha-1 (Homo sapiens) (UniProt Q15418); settings: at 1 µM
# [6] = molecular target: Ribosomal protein S6 kinase alpha-3 (Homo sapiens) (UniProt P51812); settings: at 0.1 µM
# [7] = molecular target: Ribosomal protein S6 kinase alpha-3 (Homo sapiens) (UniProt P51812); settings: at 1 µM
# [8] = molecular target: Ribosomal protein S6 kinase alpha-2 (Homo sapiens) (UniProt Q15349); settings: at 0.1 µM
# [9] = molecular target: Ribosomal protein S6 kinase alpha-2 (Homo sapiens) (UniProt Q15349); settings: at 1 µM
# [10] = molecular target: Ribosomal protein S6 kinase alpha-6 (Homo sapiens) (UniProt Q9UK32); settings: at 0.1 µM;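 further: reported value is the mean inhibition of RSK4, from the GSK PKIS kinase inhibitor screen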
# Chain of Ribosomal protein S6 kinase alpha-6 (Homo sapiens) (Q9UK32 whole entry): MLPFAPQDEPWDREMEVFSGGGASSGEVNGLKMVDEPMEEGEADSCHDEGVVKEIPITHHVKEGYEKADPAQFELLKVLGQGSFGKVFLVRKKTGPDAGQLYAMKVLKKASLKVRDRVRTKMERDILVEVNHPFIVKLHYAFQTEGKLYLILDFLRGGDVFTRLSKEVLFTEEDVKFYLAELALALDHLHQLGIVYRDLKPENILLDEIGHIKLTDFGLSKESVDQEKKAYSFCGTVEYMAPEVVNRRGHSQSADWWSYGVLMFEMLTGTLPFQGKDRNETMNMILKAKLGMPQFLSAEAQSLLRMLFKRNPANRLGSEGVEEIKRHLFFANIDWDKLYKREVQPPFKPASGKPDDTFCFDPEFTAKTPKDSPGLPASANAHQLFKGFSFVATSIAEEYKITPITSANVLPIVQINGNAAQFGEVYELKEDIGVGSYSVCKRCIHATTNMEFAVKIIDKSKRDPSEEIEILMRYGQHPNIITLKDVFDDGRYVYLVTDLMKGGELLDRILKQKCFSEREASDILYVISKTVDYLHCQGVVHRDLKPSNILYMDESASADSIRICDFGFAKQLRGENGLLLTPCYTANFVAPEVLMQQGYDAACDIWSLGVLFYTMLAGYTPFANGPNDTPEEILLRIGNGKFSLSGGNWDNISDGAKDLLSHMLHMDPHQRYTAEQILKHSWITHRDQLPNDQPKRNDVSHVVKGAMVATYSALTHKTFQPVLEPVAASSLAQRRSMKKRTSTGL
# Chain of Ribosomal protein S6 kinase alpha-2 (Homo sapiens) (Q15349 whole entry): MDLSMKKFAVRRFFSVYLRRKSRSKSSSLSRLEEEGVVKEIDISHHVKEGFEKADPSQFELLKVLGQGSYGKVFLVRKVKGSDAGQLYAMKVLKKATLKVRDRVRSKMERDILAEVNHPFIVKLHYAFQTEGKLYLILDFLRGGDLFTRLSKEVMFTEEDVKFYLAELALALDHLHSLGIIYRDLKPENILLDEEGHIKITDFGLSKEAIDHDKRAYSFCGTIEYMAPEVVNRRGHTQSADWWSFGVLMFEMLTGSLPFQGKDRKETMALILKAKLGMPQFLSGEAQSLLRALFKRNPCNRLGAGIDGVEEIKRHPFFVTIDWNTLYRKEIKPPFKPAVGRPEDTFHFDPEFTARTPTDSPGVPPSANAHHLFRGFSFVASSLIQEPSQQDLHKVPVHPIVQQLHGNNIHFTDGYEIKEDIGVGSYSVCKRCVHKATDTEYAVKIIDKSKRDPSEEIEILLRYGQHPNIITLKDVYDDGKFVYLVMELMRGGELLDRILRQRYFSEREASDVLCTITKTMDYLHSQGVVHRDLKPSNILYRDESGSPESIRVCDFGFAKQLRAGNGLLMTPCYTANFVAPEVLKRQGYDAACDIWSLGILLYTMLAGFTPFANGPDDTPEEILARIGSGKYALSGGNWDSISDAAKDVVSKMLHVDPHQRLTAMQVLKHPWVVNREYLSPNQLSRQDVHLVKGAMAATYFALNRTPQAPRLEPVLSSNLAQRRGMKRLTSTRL
# Chain of Rho-associated protein kinase 2 (Homo sapiens) (O75116 whole entry, looked up): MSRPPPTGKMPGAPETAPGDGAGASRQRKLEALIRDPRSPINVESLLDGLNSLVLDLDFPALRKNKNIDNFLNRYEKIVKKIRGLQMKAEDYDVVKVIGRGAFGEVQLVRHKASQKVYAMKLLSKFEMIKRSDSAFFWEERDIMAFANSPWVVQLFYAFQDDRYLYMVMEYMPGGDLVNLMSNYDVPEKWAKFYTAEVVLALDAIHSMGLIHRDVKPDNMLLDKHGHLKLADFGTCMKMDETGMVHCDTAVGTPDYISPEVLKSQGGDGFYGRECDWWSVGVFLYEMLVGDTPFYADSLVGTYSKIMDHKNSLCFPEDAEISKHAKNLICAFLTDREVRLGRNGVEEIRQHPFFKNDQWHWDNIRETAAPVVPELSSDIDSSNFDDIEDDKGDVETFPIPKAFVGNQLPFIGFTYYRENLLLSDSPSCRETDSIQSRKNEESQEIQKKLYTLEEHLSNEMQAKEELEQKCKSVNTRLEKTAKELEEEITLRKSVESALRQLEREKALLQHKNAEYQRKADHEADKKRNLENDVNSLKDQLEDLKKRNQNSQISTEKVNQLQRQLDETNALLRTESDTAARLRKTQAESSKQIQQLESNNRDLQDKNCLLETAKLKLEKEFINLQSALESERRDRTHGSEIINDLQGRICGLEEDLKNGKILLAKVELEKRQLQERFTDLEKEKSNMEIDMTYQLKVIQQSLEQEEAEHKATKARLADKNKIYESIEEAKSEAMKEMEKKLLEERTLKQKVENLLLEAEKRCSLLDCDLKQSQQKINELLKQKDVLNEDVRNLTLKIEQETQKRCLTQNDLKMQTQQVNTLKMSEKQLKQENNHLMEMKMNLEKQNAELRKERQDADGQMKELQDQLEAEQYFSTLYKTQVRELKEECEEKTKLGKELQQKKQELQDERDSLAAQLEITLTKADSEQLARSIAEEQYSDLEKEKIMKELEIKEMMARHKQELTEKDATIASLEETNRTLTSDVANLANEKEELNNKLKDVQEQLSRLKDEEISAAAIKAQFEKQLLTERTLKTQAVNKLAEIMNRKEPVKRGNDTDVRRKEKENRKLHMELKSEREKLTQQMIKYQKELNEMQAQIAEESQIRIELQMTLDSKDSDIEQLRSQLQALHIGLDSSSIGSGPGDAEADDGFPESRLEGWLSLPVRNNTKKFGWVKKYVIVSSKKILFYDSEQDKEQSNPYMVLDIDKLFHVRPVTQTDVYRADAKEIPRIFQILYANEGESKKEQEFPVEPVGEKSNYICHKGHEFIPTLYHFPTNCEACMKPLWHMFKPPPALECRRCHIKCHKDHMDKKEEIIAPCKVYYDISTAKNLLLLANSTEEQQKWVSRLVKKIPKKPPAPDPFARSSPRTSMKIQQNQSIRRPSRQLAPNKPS
# Chain of Ribosomal protein S6 kinase alpha-1 (Homo sapiens) (Q15418 whole entry): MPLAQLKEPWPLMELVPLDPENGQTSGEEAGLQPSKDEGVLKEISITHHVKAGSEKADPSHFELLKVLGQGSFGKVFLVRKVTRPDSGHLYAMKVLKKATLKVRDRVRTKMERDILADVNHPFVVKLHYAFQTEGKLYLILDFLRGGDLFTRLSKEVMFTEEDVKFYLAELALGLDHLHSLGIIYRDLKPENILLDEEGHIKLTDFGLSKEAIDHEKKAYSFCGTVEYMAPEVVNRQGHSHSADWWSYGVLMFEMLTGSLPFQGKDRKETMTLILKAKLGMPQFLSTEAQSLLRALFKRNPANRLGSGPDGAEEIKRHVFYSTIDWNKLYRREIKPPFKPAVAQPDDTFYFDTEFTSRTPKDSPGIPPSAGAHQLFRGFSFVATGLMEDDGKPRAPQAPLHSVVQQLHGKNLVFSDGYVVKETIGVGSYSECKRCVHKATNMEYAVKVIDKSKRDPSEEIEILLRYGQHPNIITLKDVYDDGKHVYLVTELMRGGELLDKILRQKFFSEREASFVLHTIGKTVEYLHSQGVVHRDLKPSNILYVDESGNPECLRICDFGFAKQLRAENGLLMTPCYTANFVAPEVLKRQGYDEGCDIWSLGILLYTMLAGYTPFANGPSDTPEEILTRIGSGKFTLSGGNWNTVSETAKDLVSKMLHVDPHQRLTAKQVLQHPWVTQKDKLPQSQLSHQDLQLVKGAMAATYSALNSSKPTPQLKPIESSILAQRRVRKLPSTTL
# Chain of Ribosomal protein S6 kinase alpha-3 (Homo sapiens) (P51812 whole entry): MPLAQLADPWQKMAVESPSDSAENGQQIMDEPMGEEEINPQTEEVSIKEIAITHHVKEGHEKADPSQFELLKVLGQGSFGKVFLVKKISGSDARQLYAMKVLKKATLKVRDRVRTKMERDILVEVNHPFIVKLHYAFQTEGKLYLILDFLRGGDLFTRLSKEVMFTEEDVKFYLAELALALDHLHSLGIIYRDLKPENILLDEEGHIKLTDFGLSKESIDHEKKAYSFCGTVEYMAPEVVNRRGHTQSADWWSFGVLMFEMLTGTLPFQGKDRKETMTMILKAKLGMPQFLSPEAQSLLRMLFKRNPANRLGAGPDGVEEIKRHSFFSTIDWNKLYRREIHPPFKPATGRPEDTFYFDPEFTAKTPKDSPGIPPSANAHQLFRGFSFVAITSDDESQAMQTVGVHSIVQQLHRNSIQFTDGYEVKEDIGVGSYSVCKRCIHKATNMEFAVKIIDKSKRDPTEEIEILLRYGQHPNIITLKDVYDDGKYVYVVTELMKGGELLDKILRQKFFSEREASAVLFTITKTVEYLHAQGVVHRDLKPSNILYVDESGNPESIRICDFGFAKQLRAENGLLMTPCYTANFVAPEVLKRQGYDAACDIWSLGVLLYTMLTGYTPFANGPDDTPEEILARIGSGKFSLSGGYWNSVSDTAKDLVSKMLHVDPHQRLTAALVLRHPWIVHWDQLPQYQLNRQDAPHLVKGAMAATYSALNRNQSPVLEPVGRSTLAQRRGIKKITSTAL
Compound,inhibition [1],inhibition [2],inhibition [3],inhibition [4],inhibition [5],inhibition [6],inhibition [7],inhibition [8],inhibition [9],inhibition [10]
COc1ccc(-c2nn3ncccc3c2-c2ccnc(Nc3ccc(F)c(F)c3)n2)cc1,1.15%,3.85%,6.06%,4.22%,7.89%,4.49%,7.14%,2.96%,2.69%,1.78%
N#Cc1ccc2c(-c3ccnc(NC4CC4)n3)c(-c3ccc(F)cc3)nn2c1,0.26%,0.99%,0.79%,0.57%,0.36%,0.08%,0.42%,1.03%,1.48%,1.23%
COc1ccc(Nc2ncc(-c3ccccc3)o2)cc1OC,2.03%,-0.31%,2.22%,0.28%,2.18%,0.01%,2.14%,1.32%,4.35%,0.4%
Cc1cc(O)cc(C)c1/C=C/c1cncc(C(=O)OC(C)(C)C)c1,2.78%,4.67%,3.55%,0.74%,1.77%,1.52%,1.88%,1.57%,1.41%,0.33%
NS(=O)(=O)c1ccc(N/N=C2\C(=O)Nc3ccc(C(=O)NCc4ccncc4)cc32)cc1,5.11%,4.18%,15.1%,1.77%,7.98%,2.2%,6.7%,1.92%,7.63%,3.7%
FC(F)(F)CNc1nccc(-c2cnn3ncccc23)n1,-0.11%,1.53%,0.94%,-0.21%,1.24%,1.65%,2.69%,0.89%,1.84%,0.72%
NS(=O)(=O)c1cccc(N/C=C2\C(=O)Nc3ccccc32)c1,3.96%,2.91%,5.46%,3.72%,17.6%,2.42%,15.2%,5.57%,26.2%,4.77%
CN1CCN(Cc2ccc(-c3cc4ncnc(Nc5ccc(OCc6cccc(F)c6)c(Cl)c5)c4s3)o2)CC1,2% and 0.89%,1.84% and 3.91%,2.16% and 8.24%,0.86% and 2.44%,3.31% and 6.74%,0.78% and 2.19%,4.15% and 7.1%,2.32% and 1.76%,3.34% and 4.93%,1.22% and 1.16%
CN1CCC(n2cnc(-c3ccc(F)cc3)c2-c2ccnc(NCCO)n2)CC1,4.39%,3.23%,8.52%,1.81%,6.04%,0.9%,3.09%,3.09%,4.29%,1.56%
Fc1ccc(Nc2nccc(-c3c(-c4ccc(C(F)(F)F)cc4)nn4ncccc34)n2)cc1F,2.54%,1.24%,2.36%,0.24%,-0.46%,-0.49%,-1.74%,1.11%,2.41%,1.29%
CN(C)CCNC(=O)Nc1ccc(N(C)c2ccnc(Nc3ccc(CS(C)(=O)=O)cc3)n2)cc1,19.8%,5.05%,24%,2.03%,2.41%,0.87%,2.03%,2.14%,4.06%,1.56%
Nc1ncnc2occ(-c3ccc(NC(=O)Nc4cc(C(F)(F)F)ccc4F)cc3)c12,10.2% and 6.77%,7.01% and 2.27%,40% and 27.8%,9.06% and 4.67%,46.6% and 34.2%,3.22% and 1.04%,22.5% and 15.8%,9.18% and 5.3%,51.1% and 37.7%,-2.74% and 0.37%
CC1(C)CC(n2cnc(-c3ccc(F)cc3)c2-c2ccnc(N)n2)CC(C)(C)N1,1.6%,1.54%,1.8%,1.07%,1.93%,1.45%,2.77%,1.16%,1.53%,0.66%
Nc1nonc1-c1nc2cnccc2n1C1CC1,79.3% and 77.8%,56.4% and 54.3%,81% and 77.9%,66.3% and 63.6%,84.2% and 79.4%,46.1% and 47%,79% and 75.8%,67% and 69.5%,90.9% and 91.2%,10.3% and 11.7%
Cc1cc(O)cc(C)c1/C=C/c1cncc(C(N)=O)c1,3.29%,3.18%,2.02%,0.33%,-0.09%,1.07%,-0.35%,1.1%,1.48%,0.72%
